# Screening results: PubChem BioAssay, National Center for Advancing Translational Sciences (NCATS)
# An excerpt weighted towards active compounds, which were near 19% of everything screened.
# HT1080-NT tox: qHTS for induction of synthetic lethality in tumor cells producing 2HG: qHTS for the HT-1080-NT fibrosarcoma cell line; HT-1080-NT fibrosarcoma viability, CellTiter-Glo ATP luminescence, 48 h; 360,000 tested, 1.6% active; Potency, µM (top dose mostly 46.1 µM), inactives show top-dose activity, negative = less viability, usual class: cytotoxic;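 note: NT is the 2HG producing partner of a matched IDH1 knockdown line; 0% = DMSO-treated cells and -100% = media-only wells without cells; nearly all actives have a fitted effect of over 55% in size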
#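 A 48-hour cytotoxicity screen used HT-1080-NT cells plated 2 hours before compound delivery. ATP-based CellTiter-Glo luminescence measured viability, normalized to DMSO and no-cell controls.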
# HT1080 IDH1KD tx: qHTS for induction of synthetic lethality in tumor cells producing 2HG: qHTS for the HT-1080-IDH1KD cell line; HT-1080 IDH1 knockdown viability, ATP luminescence, 48 h; Potency, µM (doses to about 46.1 µM), for inactives: at the highest dose activity, negative = toxicity, usual class: cytotoxic; 360,000 tested, 2% active;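 note: 0% = DMSO wells and -100% = cell-free medium wells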
#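 Viability of IDH1-knockdown HT-1080 fibrosarcoma cells was assessed by CellTiter-Glo after 48 h at 37 °C with titrated compound; concentration-effect curves were classified by fit quality and response size.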
# KB-3-1 cytotox: qHTS assay for MDR1-selective chemotherapeutics: Primary screen using the parental adenocarcinoma cell KB-3-1; Potency, µM (series often up to 46.1 µM), actives largely listed as cytotoxic; 400,000 tested, 1.4% active; KB-3-1 viability, CellTiter-Glo ATP luminescence, 72 h; note: nearly all actives have a fitted effect of over 60% in size
#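 Multi-concentration cytotoxicity screen in KB-3-1 cells grown in DMEM lacking phenol red with 10% FBS. After 72 h at 37 °C with compound, ATP-dependent luminescence was recorded.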
# KB-V1 MDR tox: qHTS assay for MDR1-selective chemotherapeutics: Primary screen using the drug-selected MDR subline cells KB-V1; 400,000 tested, 3.4% active; KB-V1 MDR cells viability, CellTiter-Glo, 72 h; Potency, µM (highest dose often 46.1 µM), most hits filed as cytotoxic; note: nearly all actives have a fitted effect of over 60% in size
#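 Readout: CellTiter-Glo luminescence, 10 min after addition. Cells: KB-V1 MDR subline, 72 h at 37 degrees C with compound. Analysis: corrected, normalized data fitted to concentration-effect curves.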
# DT40 TDP1 no CPT: qHTS for Inhibitors of human tyrosyl-DNA phosphodiesterase 1 (TDP1): qHTS in cells in absence of CPT | DT40 Tdp1-/- hTDP1 cells, no CPT, ATP luminescence, 48 h | Potency, µM (top dose mostly 46.2 µM), without a hit: at the top dose activity change, negative = growth inhibition, hits mostly inhibitors | 420,000 tested, 15% active | AID 686978, 2013; note: nearly all actives have a fitted effect of over 55% in size
#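 No-CPT arm: Tdp1-/-;hTDP1 DT40 cells (400/well) plus compounds, incubated ≥48 hr at 37 °C. Readout CellTiter-Glo luminescence.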
# TDP1 cell CPT: qHTS for Inhibitors of human tyrosyl-DNA phosphodiesterase 1 (TDP1): qHTS in cells in presence of CPT. Potency, µM (doses to about 46.2 µM), inactives show at the top dose activity change, negative = growth inhibition, actives largely listed as inhibitors. chicken DT40 Tdp1-/-;hTDP1 cells + 20 nM CPT, ATP luminescence, 48 h. AID 686979, 2013. 420,000 tested, 12% active; note: nearly all actives have a fitted effect of over 55% in size
#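 Chicken DT40 Tdp1-/- cells complemented with human TDP1, 400 cells/well, exposed to compounds plus 20 nM camptothecin for at least 48 h at 37 C; viability read as ATP content by CellTiter-Glo luminescence.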
# Starred values were filed as active, the others as inactive; i = inactive; ? = inconclusive; nt = not tested or not shown; ! = not confirmed by another sample; [ ] = dose if it differs, or a comment. Calls come from the whole dose curve; as a rule, active = well fitted curve in the direction sought with a large enough effect; inconclusive = small, poorly fitted or top-dose-only effect, or another doubt; inactive = no such curve, though single readings can be large; an effect the other way counts as inactive or inconclusive. Unless noted, % is set by controls: 0 for no effect and ±100 for the full control effect; potency is the fitted concentration of half-maximal effect.
SMILES,HT1080-NT tox,HT1080 IDH1KD tx,KB-3-1 cytotox,KB-V1 MDR tox,DT40 TDP1 no CPT,TDP1 cell CPT
Cc1ccccc1OCCNc1cc(N2CCN(CCO)CC2)ccc1[N+](=O)[O-],?,14.6µM*,i,?,?,?
COc1cc(NC(C)CCc2ccccc2)cc(OC)c1OC (configuration not stated),0.6%,-4.5%,i,?,10.3µM*,13µM*
CC(=O)N1CCc2cc(S(=O)(=O)NC(CC(C)C)C(=O)N3CCCC3)ccc21 (configuration not stated),29.1%,23.8%,i,i,13.6%,-2.8%
COc1ccccc1CNC(=O)CCC(=O)N1CC2CCCN2c2ccccc21 (configuration not stated),nt,nt,i,i,-13.6%,-17.6%
CC1(C)CC(Cc2ccc(Cl)nc2)N(C(=O)OC(C)(C)C)C1 (configuration not stated),9.5%,10.7%,i,i,?,?
Fc1ccc(Nc2ncnc3onc(-c4ccc(Cl)cc4)c23)cc1Cl,nt,nt,i,i,18.4µM*,?
CCCN1C(=O)C2(c3ccccc31)c1c(oc3cc(C)c(C)cc3c1=O)C(=O)N2CCCOC (configuration not stated),nt,nt,i,i,?,?
Cc1nnc2nc(-c3ccccc3)nc(-c3ccccc3)n12,22.0%,13.7%,i,i,14.6µM*,?
CCc1cccc2c(-c3ccccc3)nc(SCC(=O)Nc3ccccc3OC)nc12,nt,nt,nt,nt,18.4µM*,?
O=C(/C=C/C(Cl)(Cl)Cl)Nc1ccc(Cl)cc1,?,?,?,?,5.17µM*,4.61µM*
Oc1cc2c(c(Cl)c1O)CCNCC2c1ccccc1 (configuration not stated),?,?,?,?,8.2µM*!,8.2µM*
Cc1nc(NC(=S)NC(=O)c2ccccc2)sc1C(=O)N(C)C,-2.3%,1.7%,i,i,-9.4%,-6.6%
CC(C)(C)NC(=O)N1CCCN(c2ccc(C(F)(F)F)cn2)CC1,-14.2%,-13.4%,i,i,?,-18.7%
CCOc1ncccc1C(=O)N1CCN(S(=O)(=O)c2ccc3ccccc3c2)CC1,-3.1%,-1.0%,i,?,?,23.1µM*
Clc1ccc2nc(-c3ccccc3)c(CN3CCOCC3)n2c1,9.1%,1.8%,i,?,?,?
COc1ccc(N2CCN(C(=O)CSc3nnc(-c4ccc5[nH]c(C)c(C)c5c4)o3)CC2)cc1,0.0%,15.2%,i,i,-28.7%,?
O=C(c1ccc2c(c1)OCCO2)C1CCN(C(=O)c2ccc(F)c(F)c2)CC1,-1.8%,?,?,5.8µM*,16.4µM*,?
CSc1ccc(/C=N/NC(=O)c2ccc(O)cc2)cc1,-4.2%,-16.8%,i,?,?,25.9µM*
Cc1ccc(Cl)cc1-n1ncc2c(NCCc3ccccc3)ncnc21,nt,nt,i,i,20.6µM*,16.4µM*
COc1ccccc1N(C(=O)CCl)c1cn(C(C)=O)c2ccccc12,1.46µM*,7.31µM*,?,14.6µM*,4.61µM*,4.61µM*
CCCOc1ccc(C2C(=O)N(C3CCCCCC3)CC(=O)N2Cc2ccccc2OC)cc1OC (configuration not stated),nt,nt,nt,nt,16.4µM*,25.9µM*
O=C1CN(S(=O)(=O)c2cc(Br)ccc2Br)CCN1,0.9%,-0.8%,i,i,0.6%,-16.4%
Cc1nc2c(-c3ccc(F)cc3)c(C)nn2c(C)c1CCC(=O)NC(C)CCc1ccco1 (configuration not stated),-16.4%,-22.6%,i,i,23.1µM*,23.1µM*
Cc1cc(C)n(CC(=O)NCc2cc(-c3nn(C)c(=O)c4ccccc34)ccc2C)n1,-4.7%,-3.3%,i,i,16.4µM*,?
Cc1nc(C(=O)N2CCCC(N3CCN(c4ccccc4C)CC3)C2)cs1 (configuration not stated),0.0%,3.1%,nt,nt,?,14.6µM*
SMILES,HT1080-NT tox,HT1080 IDH1KD tx,KB-3-1 cytotox,KB-V1 MDR tox,DT40 TDP1 no CPT,TDP1 cell CPT
COc1ccc(CCCc2nnc(SCC(=O)Nc3cccc(F)c3C)o2)cc1,nt,nt,i,i,-10.7%,-15.3%
COc1ccc(S(=O)(=O)N2CCN(C(=O)c3cccnc3)CC2)cc1OC,-0.8%,1.8%,i,i,0.5%,-3.0%
CC(=O)Nc1ccc(NC(=O)/C=C/c2ccc3c(c2)OCO3)cc1,?,-18.9%,i,i,-3.5%,-4.7%
Cc1nc(N2N=C3/C(=C/c4ccc(F)cc4)CCCC3C2c2ccc(F)cc2)sc1C(=O)N(C)C (configuration not stated),3.7%,-0.9%,?,20.6µM*,29.1µM*,?
CCCCC[C@@H]1[C@@H]2C(=C(OCC)C[C@@H]3C(=O)N(c4ccccc4)C(=O)[C@H]23)[C@H](c2ccccc2)N1S(=O)(=O)c1ccc(C)cc1,17.7%,18.3%,i,i,-28.8%,-17.8%
Cc1cc(C)c(S(=O)(=O)Nc2cccc(C(=O)O)c2)cc1S(=O)(=O)Nc1cccc(C(=O)O)c1,0.8%,11.3%,i,?,10.9%,-0.2%
Nc1c(C(=O)Nc2ccc3c(c2)OCCO3)nnn1Cc1ccc(Br)cc1,-11.4%,-11.9%,i,i,-28.3%,-10.9%
Cc1ccc(S(=O)(=O)N2CCN(C(=O)c3cc(C4CC4)nc4c3cnn4C(C)C)CC2)cc1,-3.7%,0.0%,?,i,4.11µM*,?
COc1ccc(-c2nc3ccc(C4=NNC(=O)CC4C)cc3[nH]2)cc1 (configuration not stated),nt,nt,nt,nt,13.3µM*,?
COc1ccc(S(=O)(=O)Nc2cccc(F)c2)cc1C,5.6%,2.9%,i,i,-16.7%,-21.6%
Cc1cc2nc(-c3ccc[nH]c3=O)n(Cc3ccccc3F)c2cc1C,23.7%,10.6%,i,i,?,-16.9%
COc1ccc(-n2cc(C(=O)O)c3ccccc3c2=O)cc1,-10.0%,-1.7%,i,i,-9.1%,-6.3%
Cc1ccc(-n2ncc(C(=O)Nc3ccc4c(c3)OCCO4)c2C2CCN(C(=O)OC(C)(C)C)CC2)cc1,nt,nt,i,i,20.6µM*,20.6µM*
CCc1nc2c(OCC3COc4ccccc4O3)cccn2c1N(C)C(=O)c1cccc(OC)c1 (configuration not stated),-0.8%,0.0%,i,i,?,?
Cc1cccc(CN2C(=O)c3ccccc3Sc3ccc(C(=O)NCc4cccs4)cc32)c1,nt,nt,nt,nt,-25.9%,-18.2%
